We go through 39 compounds from PubChem BioAssay (NCI).

The structures appear in SMILES notation. About 83,000 compounds went through this panel and 20% of them were active in at least one assay; those are over-represented in the sample as a whole.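 Activity criterion: percent growth below 10, measured after cells in 96-well plates were exposed to a single compound concentration for 48 hours.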 Unmarked numbers belong to inactive results. Activity calls are given as the source filed them.

The test system of the first test is MDA-MB-231 breast. As to the kind of experiment: NCI-60 one-dose screen, 48 h (100 = growth as untreated, 0 = no growth, -100 = all killed). The following applies: 10 µM.
Consider `COc1ccc(Nc2ccnc(NCCNc3ccnc4cc(Cl)ccc34)n2)cc1`, for which the growth was 37.3%. As for `O=C(Nc1ccc(Cl)c([N+](=O)[O-])c1)Nc1nc2ccccc2s1`, the growth was 86.2%.

As for `COc1cc(C(=O)/C=C/c2cc(-c3cc(OC)c(OC)c(OC)c3)n[nH]2)cc(OC)c1OC`, the growth was 3.71% (active). On the same count and under the same terms, the result for `CC(=O)N1C/C(=C/c2ccc(Cl)cc2)C(=O)/C(=C/c2ccc(Cl)cc2)C1` reads -23.6% (active); that for `COc1cc(/C=N/NC(=O)c2ccccc2Nc2cccc(C(F)(F)F)c2)cc(OC)c1OC`, 28.5%; that for `O=C1N=NC2=C1c1c3ccccc3c(O)n1CC2`, 107%.

For `CS(=O)(=O)Nc1cccc(-c2cc(-c3ccccc3Cl)c(C#N)c(N)n2)c1`, the growth was 49.1%. With `N#Cc1ncc(-c2ccc(C(F)(F)F)cc2)c(NCc2cc(C(F)(F)F)cc(C(F)(F)F)c2)n1`, the growth was 39.4%.

The subject of the next test is RXF 393 renal. The description is as above. The following applies: 10 µM.
Take `CCCCCCCNc1nc(C=O)ncc1-c1ccc(C(F)(F)F)cc1`: the growth is 97%.

For `C#Cc1ccc(-n2c(/C=C/c3ccc4ccccc4n3)nc3ncccc3c2=O)cc1`, the growth was -82.5% (active). Still for that read-out and setting: with `O=C1c2ccc3c4c(ccc(c24)C(=O)N1CCNCc1ccccc1)C(=O)N(CCNCc1ccccc1)C3=O` the figure was 90.5%; with `CCN(CC)Cc1cc(Nc2ccnc3cc(Cl)ccc23)ccc1OC`, 64.2%; with `Nc1ccc2c(c1)C1(CCC2)NC(=O)NC1=O` (configuration not stated), 96.1%. On the same count and under the same terms, with `O=C(Nc1cccc(Cl)c1)Nc1nccs1` the figure was 103%; with `N=C(N)c1ccc(-c2ccc(-c3cccs3)s2)s1`, -91.7% (active).

`O=C1NC(=O)N(Cc2ccccc2)CC1Br` (configuration not stated): the growth was 68%.

For `COc1cc(C(=O)N2CCN(c3ccccc3OC)CC2)c(N)cc1OCCCN1CCN(c2ccccc2OC)CC1`, the growth is 92.5%. Same read-out and setting: with `CN(C)CCN=c1nc2c(c(N)n1-c1ccccc1)c(=S)n(-c1ccccc1)c(=S)n2-c1ccccc1` the figure was -39.1% (active). Still for that read-out and setting: the result for `CCOC(=O)c1ccc(NC(=O)Nc2ncc(Cl)cc2Cl)cc1` reads 100%. On the same count and under the same terms, the result for `CN(C)N=Nc1nn(C(=O)Nc2ccc(Cc3ccccc3)cc2)c2ccccc12` reads 94.8%; that for `CC(=O)N(C)c1ccc(Nc2ccc(Nc3ccc(N(C)C(C)=O)cc3)c3c2C(=O)c2ccccc2C3=O)cc1`, 81.7%. As to `CCOC(=O)C1(CC(C)C)CCOC1=O` (configuration not stated), the growth was 118%. `COc1ccc2c(c1)nc(N)c1c3cccnc3cn21`: the growth was 34.8%. On the same count and under the same terms, the result for `CSCCCNC(=O)c1ccc2c(c1)/C(=C/c1[nH]c(C)cc1C)C(=O)N2` reads -31% (active); that for `COc1cc(Cl)cc(-c2nn(-c3cccc(NC(=O)Nc4ccc(Cl)c(Cl)c4)c3)cc2-c2ccncc2)c1`, 4.46% (active). Same read-out and setting: with `CC1=C(N2CCOCC2)C(N2CCOCC2)=C(C)C(=O)C1=O` the figure was 101%; with `COc1cc(-c2nc(Nc3nc4ccccc4s3)[nH]c(=O)c2C#N)cc(OC)c1O`, 105%. Same read-out and setting: the result for `COc1ccc(CN2CCC(N3CCCC3=O)c3cc(Cl)ccc32)cc1` (configuration not stated) reads 126%; that for `CC(=O)O[C@]1(C)CC[C@H]2[C@H](CNCCc3ccc(Cl)cc3)C(=O)O[C@@H]2C2=C(C)C(=O)C[C@H]21`, 115%. For the compound `COc1ccc(-c2nn(-c3cccc(NC(=O)Nc4cc(C(F)(F)F)cc(C(F)(F)F)c4)c3)cc2-c2ccncc2)cc1Cl`, the growth was -12.6% (active). As to `CN(CCc1ccccn1)c1ccccc1`, the growth is 120%. Same read-out and setting: with `COc1ccc(N=C2C(=Nc3ccc(OC)cc3)N(c3ccc(N(C)C)cc3)C(=S)N2c2ccc(OC)cc2)cc1` the figure was 106%; with `COc1cc2nc(Nc3cccc(NC(C)=O)c3)nc(N)c2cc1OC`, 94.1%; with `C#Cc1ccc(-n2c(/C=C/c3ccc(Cl)c(F)c3)nc3ncccc3c2=O)cc1`, -76.2% (active).

Regarding `COc1cccc(Cn2c(-c3nonc3N)nc3ccccc32)c1`, the growth is -40.1% (active).

With `c1ccc([I+]c2ccccc2)cc1`, the growth is 60.4%. For the compound `O=C(c1cccs1)c1ccccc1Cc1ccccc1`, the growth is 99.5%. As for `COc1ccc(-c2ccc(-c3ccc(C(=N)N)cn3)o2)cc1`, the growth is 85.7%. Same read-out and setting: with `Nc1c(C(=O)Nc2cccc3ccccc23)sc2nc3c(cc12)C(=O)CCC3` the figure was -5.71% (active); with `COc1ccc(Nc2ccnc(NCCNc3ccnc4cc(Cl)ccc34)n2)cc1`, 55.7%; with `O=C(Nc1ccc(Cl)c([N+](=O)[O-])c1)Nc1nc2ccccc2s1`, 113%. On the same count and under the same terms, with `COc1cc(C(=O)/C=C/c2cc(-c3cc(OC)c(OC)c(OC)c3)n[nH]2)cc(OC)c1OC` the figure was -84.3% (active). Same read-out and setting: with `CC(=O)N1C/C(=C/c2ccc(Cl)cc2)C(=O)/C(=C/c2ccc(Cl)cc2)C1` the figure was -92.8% (active); with `COc1cc(/C=N/NC(=O)c2ccccc2Nc2cccc(C(F)(F)F)c2)cc(OC)c1OC`, 4.73% (active). For `O=C1N=NC2=C1c1c3ccccc3c(O)n1CC2`, the growth was 106%.

Consider `CS(=O)(=O)Nc1cccc(-c2cc(-c3ccccc3Cl)c(C#N)c(N)n2)c1`, for which the growth was 6.08% (active). The same measure, in the same setting: with `N#Cc1ncc(-c2ccc(C(F)(F)F)cc2)c(NCc2cc(C(F)(F)F)cc(C(F)(F)F)c2)n1` the figure was 35.8%.
